From PubChem BioAssay (Tox21)
Records with an inconclusive call do not appear. Activity calls are given as the source filed them. Unless noted, the call rests on the fitted dose curve.

How the values were obtained:
[1] = biological target: Gonadotropin-releasing hormone receptor (Homo sapiens) (UniProt P30968); assay: Human gonadotropin-releasing hormone receptor (GnRHR) small molecule agonists, calcium flux assay in GnRHR-HEK293 cells (AID 1920063); further: nearly all actives have a fitted effect of over 35% in size
Outline: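 HEK293 cells stably expressing human GnRHR were plated 18 h at 37 °C, loaded with calcium dye 1 h at 37 °C, then given compound in agonist mode; fluorescence (Ex/Em 480/540) read kinetically for 3 min at 1 s intervals.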

[2] = biological target: KiSS-1 receptor (Homo sapiens) (UniProt Q969F8); assay: Human kisspeptin (KISS1R) small molecule agonists, calcium flux assay in KISS1R-HEK293 cells (AID 1920064; active means well fitted activation curve with a large enough effect in the repeat runs)
Outline: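 HEK293 cells stably expressing human KISS1R were plated 18 h at 37 °C, loaded with calcium dye for 1 h at 37 °C, then given compound by pin tool. Fluorescence (Ex/Em 480/540) was read kinetically for 3 min.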

[3] = p53 small molecule agonists, cell-based qHTS assay with human liver microsomes: qHTS cell viability counter screen (AID 1963579); further: nearly all actives have a fitted effect of over 45% in size
Outline: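 Luminescent CellTiter-Glo read-out, 30 min at room temperature, gauged cytotoxicity in p53RE-bla cells exposed 16 h at 37 C to DMSO-dissolved compounds with metabolic activation by human liver microsomes and NADPH, each 0.5 mg/mL final.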

[4] = p53 small molecule agonists, cell-based qHTS assay with rat liver microsomes: qHTS cell viability counter screen (AID 1963580); further: nearly all actives have a fitted effect of over 45% in size
Outline: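 Intracellular ATP, by CellTiter-Glo luminescence, defines viability. HCT-116 p53RE-bla cells, 4,000 per well, were compound-treated in the presence of rat liver microsomes and NADPH for 16 h at 37 C.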

[5] = p53 small molecule agonists, cell-based qHTS assay: qHTS cell viability counter screen (AID 1963581); further: nearly all actives have a fitted effect of over 45% in size
Outline: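 p53RE-bla HCT-116 cells were exposed to compounds for 16 h at 37 C; after the beta-lactamase FRET read in the same wells, CellTiter-Glo was added and luminescence (intracellular ATP) read after 30 min at room temperature.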

[6] = biological target: 5-hydroxytryptamine receptor 2A (Homo sapiens) (UniProt P28223); assay: 5-hydroxytryptamine receptor 2A (HTR2A) small molecule antagonists, cell-based qHTS assay (AID 1963586); further: nearly all actives have a fitted effect of over 45% in size
Outline: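 Antagonist-mode intracellular calcium assay: DOI (4 nM) added after 5 min compound pre-incubation at room temperature to dye-loaded HTR2A-CHO cells. Fluorescence followed for 3 min, sampled every second.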

[7] = biological target: 5-hydroxytryptamine receptor 2A (Homo sapiens) (UniProt P28223); assay: 5-hydroxytryptamine receptor 2A (HTR2A) small molecule agonists, cell-based qHTS assay (AID 1963587); further: nearly all actives have a fitted effect of over 30% in size
Outline: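 Kinetic calcium-flux fluorescence (2 min, 1 sec intervals) after compound addition in agonist mode. HTR2A-CHO cells were cultured 18 h, then dye-loaded 1 h at 37 C.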

[8] = biological target: Muscarinic acetylcholine receptor M1 (Homo sapiens) (UniProt P11229); assay: Cholinergic receptor muscarinic 1 (CHRM1) small molecule antagonists, cell-based qHTS assay (AID 1963588); further: nearly all actives have a fitted effect of over 40% in size
Outline: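 CHRM1-CHO calcium-flux assay, antagonist mode. Cells were seeded 18 h, dye-loaded 1 h at 37 C and given compound for 5 min at RT, then acetylcholine was added at 50nM. FDSS fluorescence was read 3 min; 15 concentrations, three runs.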

[9] = biological target: Muscarinic acetylcholine receptor M1 (Homo sapiens) (UniProt P11229); assay: Cholinergic receptor muscarinic 1 (CHRM1) small molecule agonists, cell-based qHTS assay (AID 1963589); further: nearly all actives have a fitted effect of over 35% in size
Outline: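 CHO cells stably expressing human CHRM1, seeded 18 h at 37 C/5% CO2, dye-loaded 1 h at 37 C, then given compound in agonist mode; intracellular calcium fluorescence read kinetically at 1 s intervals. Fifteen concentrations, three independent runs.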

[10] = cAMP Responsive Elements (CRE) small molecule agonists, cell-based qHTS assay (AID 1963590)
Outline: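 CRE-bla HEK 293T cells in DMEM with 10% dialyzed FBS, NEAA, pyruvate and 25 mM HEPES were plated 18 h at 37 C/5% CO2, then exposed to compounds in DMSO for 3 h before LiveBLAzer B/G FRET substrate addition.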

[11] = cAMP Responsive Elements (CRE) small molecule antagonists, cell-based qHTS assay (AID 1963591; active means well fitted inhibition curve with a large enough effect in the signal ratio in the repeat runs, not every such curve was filed as active; the % refers to the signal ratio)
Outline: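 CRE-bla HEK293T cells were plated 18 h at 37 °C/5% CO2, pinned with compound in DMSO, then stimulated with NKH477 at 0.25 uM final for 3 h. LiveBLAzer B/G FRET substrate was added and plates incubated 2 h at room temperature.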

[12] = biological target: Beta-2 adrenergic receptor (Homo sapiens) (UniProt P07550); assay: Adrenergic beta2 receptor (ADRB2) small molecule antagonists, cell-based qHTS assay (AID 1963592); further: series mostly up to about 92 µM; nearly all actives have a fitted effect of over 50% in size
Outline: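 Cells (CHO, stable ADRB2 overexpression) incubated 18-20hr at 37C; compounds added from DMSO; agonist mix (1nM isoproterenol, 100uM IBMX, 25uM Ro-20-1724) added; 0.5hr RT; d2-cAMP and anti-cAMP-cryptate added; 1hr RT; 665/615 nm read.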

[13] = biological target: Beta-2 adrenergic receptor (Homo sapiens) (UniProt P07550); assay: Adrenergic beta2 receptor (ADRB2) small molecule agonists, cell-based qHTS assay (AID 1963593);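 further: CHO cells stably overexpressing human ADRB2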
Outline: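 CHO cells stably over-expressing ADRB2 were plated overnight at 37C, then dosed with compounds plus a stimulation mix containing 100uM IBMX and 25uM Ro-20-1724 for 0.5hr at room temperature. cAMP was measured by HTRF competition, 1hr.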

[14] = biological target: D(2) dopamine receptor (Homo sapiens) (UniProt P14416); assay: Dopamine D2 receptor (DRD2) small molecule antagonists, cell-based qHTS assay (AID 1963595; active means well fitted inhibition curve with a large enough effect in the signal ratio in the repeat runs, with a control signal flat; the % refers to the signal ratio)
Outline: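 DRD2-HEK293; 0.1 mM Ro20-1724; cpd 10 min RT; NKH477 200 nM + quinpirole 12 nM, 30 min RT; HTRF cAMP (cAMP-d2/anti-cAMP cryptate), 665/620 nm ratio after 1 h.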

[15] = biological target: D(2) dopamine receptor (Homo sapiens) (UniProt P14416); assay: Dopamine D2 receptor (DRD2) small molecule agonists, cell-based qHTS assay (AID 1963594); further: nearly all actives have a fitted effect of over 35% in size
Outline: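 cAMP accumulation in DRD2-HEK293 cells measured by HTRF after 1 h detection; compounds added 10 min before NKH477 (200nM […]) forskolin-analogue stimulation, 30 min at room temperature, with Ro20-1724 present at 0.1 mM final.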

[16] = G protein-coupled receptor (GPCR) small molecule agonists, calcium flux assay: HEK293 wild type cell line counter screen (AID 1920065)
Outline: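 Cells were plated and cultured 18 h at 37 C/5% CO2, then loaded with calcium dye for 1 h at 37 C. Compounds in DMSO were pin-transferred in agonist mode, and fluorescence (Ex/Em 480/540) was read kinetically for 3 min at 1 s intervals.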

[17] = p53 small molecule agonists, cell-based qHTS assay with human liver microsomes (AID 1963577);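 further: p53 response element beta-lactamase reporter cells with liver microsomes plus NADPH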
Outline: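 p53RE-bla cells; 5 h settle, 37 C/5% CO2; cpd + HLM 0.5 mg/mL + NADPH 0.5 mg/mL (final); 16 h 37 C; LiveBLAzer 2 h RT dark; fluorescence readout.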

[18] = p53 small molecule agonists, cell-based qHTS assay with rat liver microsomes (AID 1963578)
Outline: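 Rat liver microsome activation: microsomes 0.5 mg/mL, NADPH 0.5 mg/mL final; p53RE-bla cells, 16 h 37 C; LiveBLAzer readout, 2 h RT dark.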

[19] = p53 small molecule agonists, cell-based qHTS assay (AID 1963582; active means well fitted activation curve with a large enough effect in the signal ratio in the repeat runs, not every such curve was filed as active; the % refers to the signal ratio)
Outline: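 p53RE-bla beta-lactamase reporter cells rested 5 h at 37 C/5% CO2, then received compounds in DMSO by pin transfer and were incubated 16 h at 37 C. LiveBLAzer B/G FRET substrate was loaded for 2 h at room temperature before fluorescence reading.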

Measured: Potency

Sequence of KiSS-1 receptor (Homo sapiens) (Q969F8 whole entry, looked up): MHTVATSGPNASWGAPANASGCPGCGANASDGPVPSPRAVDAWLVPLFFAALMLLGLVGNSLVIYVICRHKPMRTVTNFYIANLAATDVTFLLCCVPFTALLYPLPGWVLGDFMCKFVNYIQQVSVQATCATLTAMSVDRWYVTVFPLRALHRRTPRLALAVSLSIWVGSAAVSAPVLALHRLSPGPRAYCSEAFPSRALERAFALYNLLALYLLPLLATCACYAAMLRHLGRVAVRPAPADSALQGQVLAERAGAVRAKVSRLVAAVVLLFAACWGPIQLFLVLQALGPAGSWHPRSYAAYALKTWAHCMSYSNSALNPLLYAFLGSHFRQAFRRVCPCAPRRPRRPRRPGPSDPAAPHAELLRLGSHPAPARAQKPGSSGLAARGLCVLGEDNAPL
Sequence of 5-hydroxytryptamine receptor 2A (Homo sapiens) (P28223 whole entry, looked up): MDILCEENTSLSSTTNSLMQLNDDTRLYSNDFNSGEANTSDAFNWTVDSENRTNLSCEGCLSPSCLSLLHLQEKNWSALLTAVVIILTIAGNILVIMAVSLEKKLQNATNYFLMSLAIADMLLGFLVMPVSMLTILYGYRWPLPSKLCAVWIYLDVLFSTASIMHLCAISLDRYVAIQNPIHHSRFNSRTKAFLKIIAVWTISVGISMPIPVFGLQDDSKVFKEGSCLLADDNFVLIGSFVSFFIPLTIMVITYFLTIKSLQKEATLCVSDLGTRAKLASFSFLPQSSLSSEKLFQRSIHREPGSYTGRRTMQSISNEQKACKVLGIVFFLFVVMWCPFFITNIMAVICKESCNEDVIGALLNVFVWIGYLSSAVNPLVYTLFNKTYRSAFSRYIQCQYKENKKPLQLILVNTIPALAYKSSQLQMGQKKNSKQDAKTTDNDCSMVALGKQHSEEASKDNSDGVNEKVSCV
Sequence of Muscarinic acetylcholine receptor M1 (Homo sapiens) (P11229 whole entry, looked up): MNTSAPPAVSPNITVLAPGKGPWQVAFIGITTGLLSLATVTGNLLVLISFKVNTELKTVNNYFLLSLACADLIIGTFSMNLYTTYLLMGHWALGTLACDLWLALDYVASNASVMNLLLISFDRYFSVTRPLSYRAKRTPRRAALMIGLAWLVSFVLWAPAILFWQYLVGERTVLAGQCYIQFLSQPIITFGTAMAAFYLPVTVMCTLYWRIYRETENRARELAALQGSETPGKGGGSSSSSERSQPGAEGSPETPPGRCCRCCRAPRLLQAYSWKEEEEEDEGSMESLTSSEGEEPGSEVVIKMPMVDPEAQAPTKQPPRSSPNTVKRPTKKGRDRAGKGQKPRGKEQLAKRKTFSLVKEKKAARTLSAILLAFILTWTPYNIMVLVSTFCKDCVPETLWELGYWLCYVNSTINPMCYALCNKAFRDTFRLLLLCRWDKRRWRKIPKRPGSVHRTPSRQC
Sequence of Beta-2 adrenergic receptor (Homo sapiens) (P07550 whole entry, looked up): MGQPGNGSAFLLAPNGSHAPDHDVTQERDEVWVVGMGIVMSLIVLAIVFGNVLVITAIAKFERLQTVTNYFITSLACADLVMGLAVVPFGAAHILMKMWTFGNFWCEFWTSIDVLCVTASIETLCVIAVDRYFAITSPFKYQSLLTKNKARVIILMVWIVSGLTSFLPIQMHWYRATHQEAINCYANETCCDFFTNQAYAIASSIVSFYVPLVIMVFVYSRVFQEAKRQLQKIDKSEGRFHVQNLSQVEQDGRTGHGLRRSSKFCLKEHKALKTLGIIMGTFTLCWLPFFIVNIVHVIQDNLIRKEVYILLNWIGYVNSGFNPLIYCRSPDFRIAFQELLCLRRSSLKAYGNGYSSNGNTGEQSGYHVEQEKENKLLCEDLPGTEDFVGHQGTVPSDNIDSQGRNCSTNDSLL
Sequence of Gonadotropin-releasing hormone receptor (Homo sapiens) (P30968 whole entry, looked up): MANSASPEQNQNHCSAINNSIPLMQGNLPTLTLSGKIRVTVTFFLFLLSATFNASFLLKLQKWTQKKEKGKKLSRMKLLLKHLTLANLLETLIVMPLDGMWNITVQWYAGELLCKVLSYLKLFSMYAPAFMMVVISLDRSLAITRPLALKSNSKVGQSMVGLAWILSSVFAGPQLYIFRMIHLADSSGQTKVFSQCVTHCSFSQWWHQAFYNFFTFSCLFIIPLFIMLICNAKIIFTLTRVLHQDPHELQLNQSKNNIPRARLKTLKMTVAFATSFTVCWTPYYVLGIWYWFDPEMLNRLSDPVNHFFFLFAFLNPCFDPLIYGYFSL
Sequence of D(2) dopamine receptor (Homo sapiens) (P14416 whole entry, looked up): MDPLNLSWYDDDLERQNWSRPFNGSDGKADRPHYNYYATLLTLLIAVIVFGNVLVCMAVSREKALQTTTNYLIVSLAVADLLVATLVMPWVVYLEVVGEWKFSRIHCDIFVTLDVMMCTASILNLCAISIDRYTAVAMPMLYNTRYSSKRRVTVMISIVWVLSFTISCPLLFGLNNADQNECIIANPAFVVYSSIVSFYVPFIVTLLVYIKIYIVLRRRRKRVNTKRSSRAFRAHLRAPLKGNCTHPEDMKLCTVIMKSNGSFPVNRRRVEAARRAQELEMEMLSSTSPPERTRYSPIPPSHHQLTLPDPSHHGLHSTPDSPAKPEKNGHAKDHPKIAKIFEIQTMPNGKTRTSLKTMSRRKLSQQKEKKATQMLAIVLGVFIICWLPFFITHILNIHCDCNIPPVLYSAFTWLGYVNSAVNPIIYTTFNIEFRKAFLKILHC

CC[N+](CC)(CC)CC
inactive: [1] | [2] | [3] | [4] | [5] | [6] | [7] | [8] | [9] | [10] | [11] | [12] | [13] | [14]

Sc1ccccc1
inactive: [1] | [2] | [3] | [4] | [5] | [6] | [7] | [8] | [9] | [10] | [11] | [13] | [15]

CN1CC[C@]23c4c5ccc(O)c4O[C@H]2[C@@H](O)CC[C@H]3[C@H]1C5
inactive: [1] | [16] | [17] | [18] | [3] | [4] | [19] | [6] | [7] | [8] | [9] | [10] | [11] | [12] | [13] | [15] | [14]

[Cl-].[Cl-].[Cl-].[Fe+3]
inactive: [1] | [2] | [16] | [3] | [4] | [5] | [6] | [7] | [8] | [9] | [10] | [11] | [12] | [13] | [15] | [14]

O=C(O)c1ccccc1O
inactive: [1] | [2] | [16] | [10] | [11] | [12] | [15] | [14]

CCCCCCCCCl
inactive: [2] | [16] | [17] | [18] | [3] | [4] | [5] | [19] | [6] | [7] | [8] | [9] | [10] | [11] | [12] | [13] | [15]

CN1C(=O)CN=C(c2ccccc2)c2cc(Cl)ccc21
inactive: [1] | [2] | [5] | [19] | [10] | [11] | [12] | [15] | [14]

Nc1ccc2ccccc2c1
inactive: [1] | [2] | [16] | [18] | [3] | [4] | [5] | [6] | [7] | [8] | [9] | [10] | [11] | [12] | [15] | [14]

Cl
inactive: [1] | [2] | [16] | [4] | [5] | [6] | [8] | [9] | [10] | [11] | [12] | [13] | [15] | [14]

CCc1cccc(C)c1N(C(=O)CCl)C(C)COC (stereo unspecified)
inactive: [1] | [16] | [18] | [3] | [4] | [5] | [19] | [6] | [7] | [8] | [9] | [10] | [11] | [12] | [13] | [15] | [14]
